Screening data as filed in PubChem BioAssay.
In the library only some 10% were active in any assay of this set; here they are far more common.
VDR inhibitor: inhibitors of human vitamin D receptor; P11473; VDR-SRC2-3 peptide fluorescence polarization, 2 h; Potency, µM, for the others: max response, negative = inhibition, most hits filed as inhibitors; actives 0.93% (n = 400,000); note: potency is the fitted concentration of half-maximal effect
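Reagent solutions, kept cold and dark, are dispensed first; compounds are then pinned in at 23 nl, plates briefly spun, and incubated 2 h at ambient temperature. Inhibition of VDR–SRC2-3 peptide binding is read by fluorescence polarization.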
MmCpn inh: blocks the Methanococcus maripaludis chaperonin Mm-Cpn | purified Mm-Cpn ATPase, ADP Transcreener TR-FRET | Potency, µM (doses to about 76.9 µM), inactives show at the top dose activity, negative = inhibition, actives largely listed as inhibitors | actives 0.031% (n = 330,000); note: potency is the fitted concentration of half-maximal effect; nearly all actives have a fitted effect of over 80% in size
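ATPase read-out: TR-FRET ADP immunoassay (anti-ADP Eu cryptate vs ADP-d2), ex 320 nm, em 590/665 nm; signal drops as ADP forms. Enzyme 25 nM, ATP 10 uM, 30 min at 37°C after 10 min compound preincubation.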
Sfp inh: blocks B. subtilis Sfp PPTase activity | Biochemical Sfp PPTase activity, qHTS | AID 1490 | Potency, µM, for inactives: largest response in the series, negative = inhibition, hits mostly inhibitors | actives 3.5% (n = 310,000);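 note: the enzyme is Sfp with the accession as filed and its product quenches rhodamine fluorescence; potency is the fitted concentration of half-maximal effect; 0% = enzyme reaction without inhibitor and -100% = no enzyme wells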
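Compounds were incubated with enzyme (final 15 nM) for 15 min at room temperature before substrate addition started the reaction. Fluorescence at 525 nm excitation, 598 nm emission was recorded immediately and after 30 minutes.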
G9a inh: G9a (human) methyltransferase inhibition; G9a H3K9 monomethylation, AlphaScreen, 2 h; actives 8.8% (n = 350,000); AID 504332; Q96KQ7; Potency, µM (doses to about 102 µM), without a hit: top-dose activity, negative = inhibition, actives largely listed as inhibitors; note: potency is the fitted concentration of half-maximal effect; nearly all actives have a fitted effect of over 75% in size
Target sequence (Q96KQ7 913-1193 limits assumed): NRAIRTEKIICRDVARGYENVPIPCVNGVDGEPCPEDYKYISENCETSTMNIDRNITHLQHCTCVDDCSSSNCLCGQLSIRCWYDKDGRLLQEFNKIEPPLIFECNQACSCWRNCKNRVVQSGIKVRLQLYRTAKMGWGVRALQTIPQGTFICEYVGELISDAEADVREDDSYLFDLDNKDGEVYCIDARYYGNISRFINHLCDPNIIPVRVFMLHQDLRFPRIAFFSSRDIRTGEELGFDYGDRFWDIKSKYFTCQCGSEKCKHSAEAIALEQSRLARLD
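Chemiluminescent proximity detection of H3K9 monomethylation, read after 10 min bead incubation in the dark. Reaction: 20 nM G9a, 500 nM biotin-H3K9 peptide, 20 uM SAM cofactor, 2 h, room temperature, following 15 min enzyme-compound preincubation.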
CCT modulator: modulators of cytosolic chaperonin (CCT/TRiC) activity. purified chaperonin ATPase assay, HTRF ADP detection, 30 min. activity change, % (no concentration beside the values), hits read low. actives 0.3% (n = 360,000). AID 651819; in the data active = activity change below about -30%
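TRiC at 40 or 20 nM final (batch-dependent) in 30 mM Tris pH 7.4, 100 mM KCl, 5 mM MgCl2, 1 mM DTT, with compound at single 76 uM and 10 uM ATP, 30 min at 37 deg C. ADP detected by HTRF Transcreener, 665/615 ratio.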
PLK1 PBD inh: inhibitors of human PLK1 polo-box domain binding; P53350; Plk1 PBD binding of FITC phosphopeptide, fluorescence polarization; Potency, µM, inactives show max response, negative = inhibition, most hits filed as inhibitors; actives 2.8% (n = 360,000); note: potency is the fitted concentration of half-maximal effect; series mostly up to about 57 µM; nearly all actives have a fitted effect of over 65% in size
Numbers without * were called inactive; ? = inconclusive; / = no result shown; [ ] = another dose, or the depositor's remark. Unless noted, calls come from the whole dose curve; as a rule, active = well fitted curve in the direction sought with a large enough effect; inconclusive = small, poorly fitted or top-dose-only effect, or another doubt; inactive = no such curve, though single readings can be large; an effect the other way counts as inactive or inconclusive. Unless noted, % is set by controls: 0 for no effect and ±100 for the full control effect.

SMILES | VDR inhibitor | MmCpn inh | Sfp inh | G9a inh | CCT modulator | PLK1 PBD inh
OC(CNC1CCCc2ccccc21)COc1c(Cl)cccc1Cl (stereo not drawn) | -9.4% | 1.7% | ? | 7.94µM* | -0.6 | 0.1%
COC(=O)N1CCC[C@@]2(CCN(c3ccccn3)C2)C1 | ? | / | 29.0% | -6.9%[12.7 µM] | / | /
Cn1c(=O)c2[nH]c(-c3ccccc3Cl)c(O)c2n(C)c1=O | -2.6% | -1.4% | ? | 44.7µM* | 1.1 | -10.7%
O=S(=O)(Nc1ccc2nc(N3CCOCC3)sc2c1)c1ccc(Cl)cc1 | 3.3% | -4.4% | / | 10µM* | 0.1 | -2.7%
O=C(Nc1ccc(Cl)c(C(F)(F)F)c1)C(Cc1ccccc1)NS(=O)(=O)c1cccc2nsnc12 (stereo not drawn) | -7.6% | / | / | -1.4%[59 µM] | / | /
Cc1ccc2c(c1)NC(=O)C(CC(=O)NCCCN1CCCC1)O2 (stereo not drawn) | -5.4% | -0.3% | 12.9% | -5.5% | 0.3 | -10.9%
COc1cccc(CNC(=O)C2CCN(Cc3cc4ccccc4n3Cc3ccc(C)cc3)CC2)c1 | 10.0% | / | / | -34.5%[59 µM] | / | /
Cc1nc2nc(NCc3ccc(Br)cc3)[nH]n2c(=O)c1Cc1ccccc1 | 16.7% | / | / | ? | / | /
O=C(Cc1ccccc1F)Nc1ccccc1N1CCCC1 | 1.2% | 1.1% | 13.9% | 67.6% | -0.4 | 0.5%
O=C(c1cccnc1)C1Cc2ccccc2C1=O (stereo not drawn) | 13.7% | -0.9% | -29.1% | 39.8µM* | -0.1 | 5.0%
Nc1c(C(=O)CCC(=O)O)oc2ccc(Cl)cc12 | -9.5% | 0.3% | -13.3% | 56.2µM* | -3.3 | -14.1%
O=C(CC1OC(=O)c2ccccc21)Nc1ccccc1N1CCOCC1 (stereo not drawn) | -4.4% | -0.4% | 1.8% | -21.3% | -2.7 | -9.3%
Cc1ccc(CNc2nc3ccccc3n2C)cc1 | 0.3% | 2.0% | -1.3% | 26.2%[59 µM] | 0.9 | -1.1%
COc1ccccc1CNC(=O)C(C)n1nc(C)n2c(cc3occc32)c1=O (stereo not drawn) | ? | -4.7% | 30.7% | 34.9% | -0.5 | 26.7µM*
NC(=S)Nc1cccc(O)c1 | 0.5% | -2.0% | 5.7% | -48.0% | -1.0 | -4.6%
CCOCCOC(=O)C1=C(C)Nc2ccc(C)cc2S1 | 89.1µM* | -1.5% | ? | 15.8µM* | -2.5 | ?
Cc1ccccc1NC1=C/C(=N\S(=O)(=O)c2cccs2)c2ccccc2C1=O | -3.5% | -4.4% | -17.6% | 3.16µM* | 1.6 | 18.9µM*
COc1ccc(Cc2n[nH]c(=S)n2Cc2ccccc2)cc1Cl | -14.0% | -1.9% | 8.7% | 6.31µM* | -2.7 | -20.7%
COc1cc(/C=C2\SC(=O)N(CC(=O)Nc3ccc(C)cc3)C2=O)cc(Cl)c1OCC(=O)O | ? | -1.1% | 13.7% | ? | 1.5 | 15µM*
CC(c1ccccc1)C1C(C#N)=C(N)OC2=C1C(=O)CC(C)(C)C2 (stereo not drawn) | 7.9% | -0.6% | 12.0% | -2.2% | -0.5 | -5.1%
